According to PubChem BioAssay (NCI):
Compounds without any hit were thinned out: in the full panel of roughly 79,000, 15% have a hit. No stated cut-off is given here; in the data, active means growth inhibition above about 70%; inactive means the rest.

Tests used:
[1] = NCI Yeast Anticancer Drug Screen. Data for the rad50 strain (AID 155);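 further: 0% = growth of vehicle-only cultures of the same strain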; conditions: S. cerevisiae rad50 strain growth inhibition; at 50.0 µM; stronger effect = higher value
How it was run: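 Readout: growth inhibition relative to vehicle-treated cultures. Compound exposure was carried out in a genetically defined yeast strain deficient in DNA damage repair.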

[2] = NCI Yeast Anticancer Drug Screen. Data for the mec2-1 strain (AID 157); conditions: S. cerevisiae mec2-1 strain, at 50.0 µM, stronger effect = higher value
How it was run: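 Readout is yeast growth inhibition, normalised to vehicle-treated controls, in the mec2-1 strain exposed to compound.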

[3] = NCI Yeast Anticancer Drug Screen. Data for the sgs1 mgt1 strain (AID 161);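 further: 0% = growth of cultures given vehicle only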; conditions: S. cerevisiae sgs1 mgt1 strain, at 50.0 µM, stronger effect = higher value
How it was run: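 Percent growth inhibition was derived by comparing compound-exposed mutant yeast with vehicle-exposed cultures. The strain carries alterations in DNA damage repair.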

[4] = NCI Yeast Anticancer Drug Screen. Data for the cln2 rad14 strain (AID 165);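 further: 0% = growth equal to vehicle treated cultures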; conditions: S. cerevisiae cln2 rad14 strain, at 50.0 µM, stronger effect = higher value
How it was run: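 Relative to vehicle controls, growth inhibition of compound-treated cln2 rad14 yeast was recorded.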

[5] = NCI Yeast Anticancer Drug Screen. Data for the bub3 strain (AID 167); conditions: S. cerevisiae bub3 mutant strain, at 50.0 µM, stronger effect = higher value
How it was run: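 Readout: yeast growth inhibition, expressed relative to vehicle-only wells. The test organism is a mutant strain from a panel with lesions in DNA repair or checkpoint genes.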

[6] = NCI Yeast Anticancer Drug Screen. Data for the mlh1 rad18 strain (AID 175); conditions: S. cerevisiae mlh1 rad18 strain growth inhibition; at 50.0 µM; stronger effect = higher value
How it was run: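 Test agents were incubated with a yeast strain of defined genotype (DNA damage repair defect). Inhibition of growth was derived by comparison with vehicle-exposed cultures.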

Measured: growth inhibition

NC(=O)C1CCc2ccccc2C1 (stereo unspecified)
inactive: [1] 0.7% | [2] -15.1% | [3] 2.6% | [4] 3% | [5] -5.15% | [6] -9.45%

CCOC(=O)C(C)(OCC)OCC
inactive: [1] -13.4% | [2] -13.2% | [3] -17.2% | [4] -8.55% | [5] -0.3% | [6] 11.9%

CC(=N\N=C(N)N)/C(N=Nc1ccc(S(N)(=O)=O)cc1)=N\N=C(N)N
inactive: [1] -0.75% | [2] 5.55% | [3] 19.4% | [4] -45.6% | [5] -0.55% | [6] 21.3%

O=C(O)C1CCCCC1C(=O)Nc1ccc(Cl)c(Cl)c1 (stereo unspecified)
inactive: [1] 5.75% | [2] 20.1% | [3] -5.65% | [4] -4.15% | [5] 13.6% | [6] -48.1%

CC1=CC(=O)Nc2ccccc2S1
inactive: [1] 43.2% | [2] 29.2% | [3] 59.2% | [4] 17% | [5] 56% | [6] 23.6%

O=C1NC(=O)N(C(F)(F)F)C(F)(F)N1C(F)(F)F
inactive: [1] 1.25% | [2] 4.55% | [3] 3.75% | [4] 30.9% | [5] 5.8% | [6] 23.1%

O=C1C=CC(=Nc2ccc(OC(=O)c3ccccc3)cc2)C=C1
inactive: [1] 9.9% | [2] -4.95% | [3] 1.45% | [4] -35% | [5] -3.8% | [6] 9.35%

COc1cc2c(cc1OC)C1=C(/C=C\C(C)=O)CCN1CC2
inactive: [1] -6.9% | [2] 20.9% | [3] -4.45% | [4] -8.65% | [5] 0.1% | [6] 5.55%

O=C1C=C(Nc2ccc(Cl)cc2Cl)c2ccccc2C1=O
inactive: [1] 30.2% | [2] 17.7% | [3] 17.2% | [4] 29% | [5] 27.9% | [6] 37.5%

CSc1nc2c([nH]1)c(=O)n(C)c(=O)n2C
inactive: [1] 8.8% | [2] 21.4% | [3] 8.4% | [4] -1.8% | [5] 16.8% | [6] 7.1%

CC1c2ccc3ccccc3c2C(=O)c2cccc(Cl)c21 (stereo unspecified)
inactive: [1] 0.45% | [2] 31.9% | [3] 14.7% | [4] -42.6% | [5] -5.65% | [6] -1.65%

C=CCOCCC(OCC=C)OCC=C
inactive: [1] 1.25% | [2] 7.75% | [3] 4.4% | [4] -23.9% | [5] -1.3% | [6] 8.85%

CCCCCCCCCCCCCCCCCC(=O)N/N=C/c1ccc(O)cc1
inactive: [1] -22.3% | [2] -12.4% | [3] -16.2% | [4] -61.2% | [5] -6.2% | [6] 1.85%

N#C/C(=C\c1ccc(C#N)cc1)C(=O)O
inactive: [1] -16.6% | [2] -3.1% | [3] -30% | [4] 2.75% | [5] -14.4% | [6] 9.55%

COC1OC(CO)C(OC(=O)Nc2ccccc2)C(OC(=O)Nc2ccccc2)C1O (stereo unspecified)
inactive: [1] -16.9% | [2] -10.7% | [3] -1.4% | [4] -38.1% | [5] 2.7% | [6] -8.15%

CCN(CC)c1ccc(S(=O)(=O)NC(=O)OC)cc1
inactive: [1] 3.55% | [2] -2% | [3] -0.65% | [4] 3.45% | [5] -1.25% | [6] -5.5%

CC1(C)CC(=O)C(C)(CCc2ccccc2)C(=O)C1
inactive: [1] -2.8% | [2] 8.9% | [3] 13.7% | [4] -44.6% | [5] -11.4% | [6] -6.65%

CCN(CCO)CC(O)Cn1cnc2c(N)ncnc21 (stereo unspecified)
inactive: [1] 2.35% | [2] -13.6% | [3] -18.1% | [4] 26.6% | [5] -17.3% | [6] 23.4%

CCC1N=C(N)N=C(N)N1c1ccc(Cl)c(Cl)c1 (stereo unspecified)
inactive: [1] 16.2% | [2] 11.6% | [3] 9.25% | [4] -8.7% | [5] 10.7% | [6] 37.8%

CCCC1OCC=CCO1
inactive: [1] 3.75% | [2] -23.6% | [3] -21.1% | [4] -1.45% | [5] -33.5% | [6] 20.4%

CCOC(=O)C(CC)C1=CCCCC1 (stereo unspecified)
inactive: [1] -21% | [2] -48.7% | [3] -11.2% | [4] 12.3% | [5] -11.2% | [6] -8.55%
